# Columns and labels:
# Test in all cases: DAPPL (digital affinity profiling via proximity ligation, sequencing); 10 mM Tris-HCl pH 7.5, 50 mM NaCl, 1 mM DTT, 4% glycerol, room temperature, 30 min; GST-TFs on glutathione beads, 16-mer random dsDNA library, 0.1% formaldehyde crosslink after washing; high values mean tight binding
# Conditions in all cases: protein: recombinant; tags: N-terminal GST; dsDNA, one strand shown
# FLI1 = target: T1, FLI1 (Homo sapiens, UniProt Q01543 1-452)
# T1 sequence: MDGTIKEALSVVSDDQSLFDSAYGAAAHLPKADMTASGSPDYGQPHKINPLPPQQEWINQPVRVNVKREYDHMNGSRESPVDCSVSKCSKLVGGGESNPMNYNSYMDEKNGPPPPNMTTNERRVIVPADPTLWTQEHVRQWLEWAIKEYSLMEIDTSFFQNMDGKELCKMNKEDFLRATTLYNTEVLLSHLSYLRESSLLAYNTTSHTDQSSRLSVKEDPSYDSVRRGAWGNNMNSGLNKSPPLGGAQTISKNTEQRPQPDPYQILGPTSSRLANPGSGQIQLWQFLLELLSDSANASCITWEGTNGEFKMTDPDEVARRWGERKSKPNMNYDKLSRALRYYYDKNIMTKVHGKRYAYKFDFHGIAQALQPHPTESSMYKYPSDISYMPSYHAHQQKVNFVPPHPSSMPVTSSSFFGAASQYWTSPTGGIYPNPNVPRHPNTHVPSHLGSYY
# Method in brief: (§1)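 Pools were built from human transcription factors expressed in yeast as GST fusions, captured on glutathione beads and DNA-barcoded, along with a tag-only sample. Incubation with 200 nmole of a 16-mer random double-stranded DNA library lasted 30 min at room temperature in Tris/NaCl/DTT/glycerol buffer, and was followed by washing, 0.1% formaldehyde crosslinking, proximity ligation, PCR amplification and Illumina NextSeq500 sequencing. Binding signal is the quotient of each hexamer's read frequency for a factor and its frequency for the tag-only sample.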
# ELK1 = target: T2, ELK1 (Homo sapiens, UniProt P19419 1-428)
# T2 sequence: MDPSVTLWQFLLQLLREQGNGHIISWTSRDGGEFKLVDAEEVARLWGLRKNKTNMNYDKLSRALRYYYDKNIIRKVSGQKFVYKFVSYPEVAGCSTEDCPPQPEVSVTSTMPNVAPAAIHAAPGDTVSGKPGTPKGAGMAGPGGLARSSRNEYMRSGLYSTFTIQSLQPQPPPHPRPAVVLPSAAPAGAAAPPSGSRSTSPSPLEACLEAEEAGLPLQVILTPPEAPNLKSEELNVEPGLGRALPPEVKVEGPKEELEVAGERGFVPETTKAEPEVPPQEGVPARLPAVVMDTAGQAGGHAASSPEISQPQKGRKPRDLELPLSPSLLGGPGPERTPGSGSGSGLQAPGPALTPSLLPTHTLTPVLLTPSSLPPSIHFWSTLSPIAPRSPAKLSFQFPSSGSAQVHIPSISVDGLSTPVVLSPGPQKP
# Method in brief: as §1
# GABPA = target: T3, GABPA (Homo sapiens, UniProt Q06546 1-454)
# T3 sequence: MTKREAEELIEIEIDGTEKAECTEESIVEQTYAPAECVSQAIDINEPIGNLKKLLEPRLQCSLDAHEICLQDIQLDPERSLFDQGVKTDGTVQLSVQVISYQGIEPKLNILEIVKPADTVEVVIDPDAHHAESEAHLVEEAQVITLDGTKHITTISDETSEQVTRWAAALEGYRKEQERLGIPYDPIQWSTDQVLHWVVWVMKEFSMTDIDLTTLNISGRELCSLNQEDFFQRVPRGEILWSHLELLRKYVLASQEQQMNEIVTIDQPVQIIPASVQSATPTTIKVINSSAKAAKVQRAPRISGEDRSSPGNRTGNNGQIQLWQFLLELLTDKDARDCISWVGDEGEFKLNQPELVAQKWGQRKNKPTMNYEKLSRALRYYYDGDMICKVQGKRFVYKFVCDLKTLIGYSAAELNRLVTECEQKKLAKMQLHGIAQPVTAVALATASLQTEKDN
# Method in brief: as §1
# ERG = target: T4, ERG (Homo sapiens, UniProt P11308 1-479)
# T4 sequence: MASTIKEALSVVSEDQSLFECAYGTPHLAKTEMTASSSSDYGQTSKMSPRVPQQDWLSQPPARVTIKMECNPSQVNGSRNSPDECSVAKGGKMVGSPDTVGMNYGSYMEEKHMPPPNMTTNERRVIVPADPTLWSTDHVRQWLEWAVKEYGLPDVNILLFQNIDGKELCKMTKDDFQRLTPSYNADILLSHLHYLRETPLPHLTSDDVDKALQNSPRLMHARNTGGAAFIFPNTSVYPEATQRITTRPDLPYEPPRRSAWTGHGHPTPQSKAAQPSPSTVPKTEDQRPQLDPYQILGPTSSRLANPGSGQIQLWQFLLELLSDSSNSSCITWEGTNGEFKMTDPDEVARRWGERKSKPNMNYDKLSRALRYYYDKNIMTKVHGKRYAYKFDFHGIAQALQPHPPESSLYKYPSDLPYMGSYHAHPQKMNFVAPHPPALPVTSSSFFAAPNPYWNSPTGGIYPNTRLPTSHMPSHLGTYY
# Method in brief: as §1
# ELF1 = ELF1 (Homo sapiens, UniProt P32519 1-619)
# ELF1, sequence (P32519 whole entry): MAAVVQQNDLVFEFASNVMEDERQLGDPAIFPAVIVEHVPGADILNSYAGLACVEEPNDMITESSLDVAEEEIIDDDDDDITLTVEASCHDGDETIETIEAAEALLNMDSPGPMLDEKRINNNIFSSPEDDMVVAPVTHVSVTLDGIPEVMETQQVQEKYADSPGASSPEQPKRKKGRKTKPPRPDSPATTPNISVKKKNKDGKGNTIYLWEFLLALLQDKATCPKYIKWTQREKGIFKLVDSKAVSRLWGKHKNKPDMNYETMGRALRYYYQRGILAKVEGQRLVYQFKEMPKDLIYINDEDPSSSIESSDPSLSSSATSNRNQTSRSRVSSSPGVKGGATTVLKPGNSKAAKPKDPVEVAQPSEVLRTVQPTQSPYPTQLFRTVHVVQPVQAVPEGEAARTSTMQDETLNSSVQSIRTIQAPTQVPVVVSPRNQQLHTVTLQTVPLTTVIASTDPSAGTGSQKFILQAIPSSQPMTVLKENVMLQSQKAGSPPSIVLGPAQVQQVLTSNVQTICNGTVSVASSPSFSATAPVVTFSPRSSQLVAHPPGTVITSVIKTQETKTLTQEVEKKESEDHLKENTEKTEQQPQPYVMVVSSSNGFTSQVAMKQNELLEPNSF
# Method in brief: as §1
# EHF = target: T5, EHF (Homo sapiens, UniProt Q9NZC4 1-300)
# T5 sequence: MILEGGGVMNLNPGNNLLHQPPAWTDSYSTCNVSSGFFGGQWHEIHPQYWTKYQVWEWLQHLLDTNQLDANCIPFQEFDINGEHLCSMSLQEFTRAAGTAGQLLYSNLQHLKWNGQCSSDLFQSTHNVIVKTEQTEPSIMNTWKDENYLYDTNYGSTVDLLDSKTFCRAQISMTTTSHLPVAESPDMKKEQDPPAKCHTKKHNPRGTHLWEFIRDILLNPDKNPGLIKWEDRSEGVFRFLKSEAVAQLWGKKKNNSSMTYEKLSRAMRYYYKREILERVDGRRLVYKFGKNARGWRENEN
# Method in brief: as §1
# SPI1 = SPI1 (Homo sapiens, UniProt P17947 1-270)
# Method in brief: as §1
# SPIB = SPIB (Homo sapiens, UniProt Q01892 1-262)
# SPIB, sequence (Q01892 whole entry): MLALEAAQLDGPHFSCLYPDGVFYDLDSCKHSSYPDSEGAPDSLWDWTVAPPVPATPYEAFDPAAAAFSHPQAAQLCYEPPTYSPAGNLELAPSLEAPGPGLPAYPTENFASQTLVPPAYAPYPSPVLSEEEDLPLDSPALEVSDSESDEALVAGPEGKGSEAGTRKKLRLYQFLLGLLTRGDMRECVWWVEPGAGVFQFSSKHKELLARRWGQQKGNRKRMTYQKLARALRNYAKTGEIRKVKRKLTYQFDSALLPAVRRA
# Method in brief: as §1
# ELK3 = target: T6, ELK3 (Homo sapiens, UniProt P41970 1-407)
# T6 sequence: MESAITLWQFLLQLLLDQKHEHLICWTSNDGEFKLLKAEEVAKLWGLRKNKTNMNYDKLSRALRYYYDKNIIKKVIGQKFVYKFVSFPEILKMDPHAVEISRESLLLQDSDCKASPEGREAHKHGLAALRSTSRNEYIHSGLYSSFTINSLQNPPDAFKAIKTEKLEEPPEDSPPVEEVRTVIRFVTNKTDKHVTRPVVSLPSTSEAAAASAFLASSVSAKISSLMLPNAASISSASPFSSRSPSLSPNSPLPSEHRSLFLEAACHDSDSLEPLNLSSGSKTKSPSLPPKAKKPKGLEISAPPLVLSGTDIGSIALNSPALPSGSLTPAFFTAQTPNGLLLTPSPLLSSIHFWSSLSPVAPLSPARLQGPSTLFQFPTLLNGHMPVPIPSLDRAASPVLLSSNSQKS
# Method in brief: as §1
# FEV = target: T7, FEV (Homo sapiens, UniProt Q99581 1-238)
# T7 sequence: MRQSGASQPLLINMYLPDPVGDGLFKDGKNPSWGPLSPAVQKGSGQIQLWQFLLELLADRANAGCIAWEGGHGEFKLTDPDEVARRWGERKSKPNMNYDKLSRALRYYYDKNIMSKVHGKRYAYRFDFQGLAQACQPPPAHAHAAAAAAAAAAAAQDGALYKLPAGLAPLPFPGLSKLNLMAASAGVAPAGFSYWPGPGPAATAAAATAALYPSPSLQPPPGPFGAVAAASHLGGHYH
# Method in brief: as §1
# ETV5 = ETV5 (Homo sapiens, UniProt P41161 1-510)
# ETV5, sequence (P41161 whole entry): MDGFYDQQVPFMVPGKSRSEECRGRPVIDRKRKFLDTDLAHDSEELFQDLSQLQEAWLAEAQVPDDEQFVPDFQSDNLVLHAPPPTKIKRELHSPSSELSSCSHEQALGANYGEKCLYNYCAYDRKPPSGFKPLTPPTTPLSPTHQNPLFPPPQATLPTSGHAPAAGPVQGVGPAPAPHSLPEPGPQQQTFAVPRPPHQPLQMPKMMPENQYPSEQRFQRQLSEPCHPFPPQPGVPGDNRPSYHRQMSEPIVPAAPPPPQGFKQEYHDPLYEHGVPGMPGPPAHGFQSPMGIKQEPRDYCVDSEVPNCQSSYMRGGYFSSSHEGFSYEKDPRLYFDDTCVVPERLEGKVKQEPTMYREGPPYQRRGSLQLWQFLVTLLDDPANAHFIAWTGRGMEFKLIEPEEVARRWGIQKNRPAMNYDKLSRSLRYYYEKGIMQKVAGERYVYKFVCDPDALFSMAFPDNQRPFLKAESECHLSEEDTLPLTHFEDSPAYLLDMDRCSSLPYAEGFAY
# Method in brief: as §1
# SPIC = target: T8, SPIC (Homo sapiens, UniProt Q8N5J4 1-248)
# T8 sequence: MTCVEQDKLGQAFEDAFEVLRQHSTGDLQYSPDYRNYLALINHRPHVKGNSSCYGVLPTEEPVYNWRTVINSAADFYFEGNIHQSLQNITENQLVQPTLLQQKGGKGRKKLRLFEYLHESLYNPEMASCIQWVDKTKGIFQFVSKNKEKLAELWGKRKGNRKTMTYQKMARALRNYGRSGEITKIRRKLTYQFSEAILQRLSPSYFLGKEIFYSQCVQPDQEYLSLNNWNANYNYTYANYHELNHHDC
# Method in brief: as §1
# ELF4 = ELF4 (Homo sapiens, UniProt Q99607 1-663)
# ELF4, sequence (Q99607 whole entry): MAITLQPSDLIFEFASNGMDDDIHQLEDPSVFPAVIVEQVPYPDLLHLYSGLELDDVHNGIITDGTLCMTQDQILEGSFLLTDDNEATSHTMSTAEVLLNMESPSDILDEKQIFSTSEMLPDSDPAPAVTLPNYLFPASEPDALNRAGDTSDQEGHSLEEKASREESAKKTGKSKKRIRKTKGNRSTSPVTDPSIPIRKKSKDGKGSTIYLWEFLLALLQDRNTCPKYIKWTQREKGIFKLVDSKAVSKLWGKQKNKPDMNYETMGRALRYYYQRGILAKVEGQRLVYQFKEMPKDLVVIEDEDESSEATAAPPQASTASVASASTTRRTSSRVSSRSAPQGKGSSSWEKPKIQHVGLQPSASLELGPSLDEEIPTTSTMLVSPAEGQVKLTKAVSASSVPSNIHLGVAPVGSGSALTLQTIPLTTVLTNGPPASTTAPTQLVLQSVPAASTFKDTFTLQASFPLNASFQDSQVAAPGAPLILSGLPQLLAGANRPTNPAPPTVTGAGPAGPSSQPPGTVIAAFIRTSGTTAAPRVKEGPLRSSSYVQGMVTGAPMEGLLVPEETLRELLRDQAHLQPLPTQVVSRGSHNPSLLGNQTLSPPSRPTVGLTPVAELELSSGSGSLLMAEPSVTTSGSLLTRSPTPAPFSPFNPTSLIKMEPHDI
# Method in brief: as §1
# ELK4 = target: T9, ELK4 (Homo sapiens, UniProt P28324-2 1-405)
# T9 sequence: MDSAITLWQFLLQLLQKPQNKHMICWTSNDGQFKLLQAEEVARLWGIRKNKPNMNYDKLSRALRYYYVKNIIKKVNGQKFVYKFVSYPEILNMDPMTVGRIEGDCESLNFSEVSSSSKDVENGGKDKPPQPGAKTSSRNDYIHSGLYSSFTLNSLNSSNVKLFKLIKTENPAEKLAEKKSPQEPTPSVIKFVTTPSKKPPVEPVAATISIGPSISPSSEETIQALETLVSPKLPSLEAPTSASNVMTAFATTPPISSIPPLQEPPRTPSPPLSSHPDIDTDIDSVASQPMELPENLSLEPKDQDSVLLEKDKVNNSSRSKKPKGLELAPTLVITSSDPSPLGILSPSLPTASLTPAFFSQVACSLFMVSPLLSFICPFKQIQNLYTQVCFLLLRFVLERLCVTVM
# Method in brief: as §1
# ETV2 = target: T10, ETV2 (Homo sapiens, UniProt O00321 1-342)
# T10 sequence: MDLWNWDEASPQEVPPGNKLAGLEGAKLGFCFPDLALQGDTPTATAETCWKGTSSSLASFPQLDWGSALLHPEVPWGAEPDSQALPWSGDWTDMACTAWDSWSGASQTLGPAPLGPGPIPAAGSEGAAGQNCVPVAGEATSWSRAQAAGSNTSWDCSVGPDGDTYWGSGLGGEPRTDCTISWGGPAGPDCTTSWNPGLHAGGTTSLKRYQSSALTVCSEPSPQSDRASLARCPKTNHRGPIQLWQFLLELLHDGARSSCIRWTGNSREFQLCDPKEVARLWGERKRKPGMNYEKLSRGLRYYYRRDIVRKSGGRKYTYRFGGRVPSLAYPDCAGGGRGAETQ
# Method in brief: as §1
# ELF3 = target: T11, ELF3 (Homo sapiens, UniProt P78545 1-371)
# T11 sequence: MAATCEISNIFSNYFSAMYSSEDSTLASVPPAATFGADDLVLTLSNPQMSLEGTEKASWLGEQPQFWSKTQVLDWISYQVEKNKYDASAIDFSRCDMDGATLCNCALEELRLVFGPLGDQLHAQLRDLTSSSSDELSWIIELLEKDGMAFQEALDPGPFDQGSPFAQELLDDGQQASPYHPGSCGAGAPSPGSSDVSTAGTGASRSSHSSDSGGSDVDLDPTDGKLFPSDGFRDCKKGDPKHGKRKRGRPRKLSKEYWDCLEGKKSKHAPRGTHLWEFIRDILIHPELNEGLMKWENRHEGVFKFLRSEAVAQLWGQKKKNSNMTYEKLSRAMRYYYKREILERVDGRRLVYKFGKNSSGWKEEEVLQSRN
# Method in brief: as §1
# ETV1 = ETV1 (Homo sapiens, UniProt P50549 1-477)
# ETV1, sequence (P50549 whole entry): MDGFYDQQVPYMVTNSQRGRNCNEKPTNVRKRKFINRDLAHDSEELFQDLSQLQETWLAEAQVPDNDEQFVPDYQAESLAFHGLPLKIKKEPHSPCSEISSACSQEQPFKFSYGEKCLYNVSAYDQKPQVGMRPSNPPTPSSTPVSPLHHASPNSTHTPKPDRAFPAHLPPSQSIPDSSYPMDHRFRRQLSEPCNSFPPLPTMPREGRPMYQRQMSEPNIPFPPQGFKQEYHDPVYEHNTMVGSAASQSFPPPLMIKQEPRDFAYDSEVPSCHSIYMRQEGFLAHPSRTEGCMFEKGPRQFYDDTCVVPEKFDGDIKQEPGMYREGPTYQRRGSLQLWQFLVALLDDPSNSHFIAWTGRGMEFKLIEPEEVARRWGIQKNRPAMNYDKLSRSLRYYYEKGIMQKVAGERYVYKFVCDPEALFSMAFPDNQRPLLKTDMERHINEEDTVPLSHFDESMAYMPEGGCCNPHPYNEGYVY
# Method in brief: as §1
Sequence,binding signal (FLI1),binding signal (ELK1),binding signal (GABPA),binding signal (ERG),binding signal (ELF1),binding signal (EHF),binding signal (SPI1),binding signal (SPIB),binding signal (ELK3),binding signal (FEV),binding signal (ETV5),binding signal (SPIC),binding signal (ELF4),binding signal (ELK4),binding signal (ETV2),binding signal (ELF3),binding signal (ETV1)
GATGCA,"1.15 fold enrichment (6-mer frequency, TF over GST control)","1.14 fold enrichment (6-mer frequency, TF over GST control)","1.18 fold enrichment (6-mer frequency, TF over GST control)","1.11 fold enrichment (6-mer frequency, TF over GST control)","1.06 fold enrichment (6-mer frequency, TF over GST control)","1.2 fold enrichment (6-mer frequency, TF over GST control)","1.06 fold enrichment (6-mer frequency, TF over GST control)","1.23 fold enrichment (6-mer frequency, TF over GST control)","1.16 fold enrichment (6-mer frequency, TF over GST control)","1.12 fold enrichment (6-mer frequency, TF over GST control)","1.13 fold enrichment (6-mer frequency, TF over GST control)","1.17 fold enrichment (6-mer frequency, TF over GST control)","1.23 fold enrichment (6-mer frequency, TF over GST control)","1.19 fold enrichment (6-mer frequency, TF over GST control)","1 fold enrichment (6-mer frequency, TF over GST control)","1.16 fold enrichment (6-mer frequency, TF over GST control)","1.04 fold enrichment (6-mer frequency, TF over GST control)"
ACCAAC,"1.19 fold enrichment (6-mer frequency, TF over GST control)","1.36 fold enrichment (6-mer frequency, TF over GST control)","1.23 fold enrichment (6-mer frequency, TF over GST control)","1.15 fold enrichment (6-mer frequency, TF over GST control)","1.24 fold enrichment (6-mer frequency, TF over GST control)","1.18 fold enrichment (6-mer frequency, TF over GST control)","1.19 fold enrichment (6-mer frequency, TF over GST control)","1.12 fold enrichment (6-mer frequency, TF over GST control)","1.18 fold enrichment (6-mer frequency, TF over GST control)","1.19 fold enrichment (6-mer frequency, TF over GST control)","1.22 fold enrichment (6-mer frequency, TF over GST control)","1.1 fold enrichment (6-mer frequency, TF over GST control)","1.25 fold enrichment (6-mer frequency, TF over GST control)","1.31 fold enrichment (6-mer frequency, TF over GST control)","1.25 fold enrichment (6-mer frequency, TF over GST control)","1.2 fold enrichment (6-mer frequency, TF over GST control)","1.16 fold enrichment (6-mer frequency, TF over GST control)"
